# Data: PubChem BioAssay AID504339 (National Center for Advancing Translational Sciences (NCATS), 2011)
# Hit rate of the full screen: of about 390,000 compounds, about 17,000 (4.4%) were called active. Entries that show only a call come without a potency. Inconclusive results (about 8%) are left out. For the sample, actives were picked, then their nearest neighbours and some compounds at random. Values without a mark were called inactive. Calls come from the whole dose curve; as a rule, active = well fitted inhibition curve with a large enough effect; inconclusive = small, poorly fitted or top-dose-only effect; inactive = no such curve, though single readings can be large or run the other way.
# Target: Lysine-specific demethylase 4A (Homo sapiens) (UniProt O75164)
# Test: qHTS Assay for Inhibitors of JMJD2A-Tudor Domain; note: nearly all actives have a fitted effect of over 50% in size
# Settings: AlphaScreen JMJD2A-Tudor / H3K4me3 peptide binding; series mostly up to 114 µM
# Text: JMJD2A is a jumonji-domain-containing lysine demethylase that uses Fe(II) together with 2-OG to effect oxidative demethylation of histones. Methylation is one of many […] modification that affect epigenetic transcription. […] It is proposed that the functions of JmjD2A binding to the histones, is to maintain marks after they are installed and to spread the modifications by […], establishing a self-propagating cycle for rapid methylation over a large area of chromatin. […] Thus, small molecule targeting of the JMJD2A-tudor domain interaction with its target methylhistone mark is expected to enable sophisticated experiments probing the fine regulatory pathways leading to selective demethylation of a given methyllysine locus based on the methylation state of adjacent histone marks. A quantitative high throughput AlphaScreen has been developed to identify small molecule inhibitors based on a protocol published by NCGC and SGC [4].
# Although AlphaScreen has significant advantages with its utility in a variety of epigenetic target assays, the primary screening data provided in this deposition should be used with caution due to the prevalence of screening artifacts. The top compound concentration tested was high (>100uM) in this assay, which increases number of actives and potential artifacts. An AlphaScreen counterscreen is highly recommended to be run against any putative actives to eliminate non-specific artifacts. Alternatively, one can use other AlphaScreen assays in PubChem to filter out promiscuous hits.
# [1] Lee, J. et al. Distinct binding modes specify the recognition of methylated histone H3K4 and H4K20 by JMJD2A-tudor. Nat Struct Mol Biol. 15(1); 109-11. 2008. PMID: 18084306
# [2] Yasgar, et al. Compound Management for Quantitative High-Throughput Screening. JALA. 2008 Apr;13(2):79-89. PMID: 18496600
# [3] Inglese, et al. Quantitative high-throughput screening: a titration-based approach that efficiently identifies biological activities in large chemical libraries. Proc Natl Acad Sci. 1;103(31):11473-8. 2006. PMID: 16864780
# [4] Quinn et al. A homogeneous method for investigation of methyl-dependent protein-protein interactions in epigenetics. Nucleic Acids Res., 38(2):e11. 2010. PMID: […]
# [5] Baell,Holloway. New substructure filters for removal of pan assay interference compounds (PAINS) from screening libraries and for their exclusion in bioassays. J Med Chem. 53(7):2719-40. 2010. PMID: 20131845
# NIH Molecular Libraries Probe Production Network [MLPCN]
# NIH Chemical Genomics Center [NCGC]
# Structural Genomics Consortium (SGC)
# To each well of a 1,536w plate, 2ul of JMJD2A-Tudor (final 100nM) and 1ul biotinylated histone peptide methylated at Lys4 [b-H3(1-18)K4me3] (final 50nM) were added in 1x PBS buffer, pH 7.4, containing 0.01% Tween-20, using a nanoliter dispenser. Formation of a protein-peptide complex proceeded at room temperature for 30 min. A Kalypsys pin-tool transferred 23nl of library compound solution in DMSO to each well. Following a 30 min incubation of the protein-peptide complex with compounds at room temperature, a mixture of 40 µg/mL each streptavidin-coated donor and nickel chelate acceptor AlphaScreen beads (final 10 µg/mL) was added in a 1ul dispense for a final volume of 4ul, followed by a brief centrifugation (1000 rpm, 1 min). Plates were incubated protected from the light for 20 min at room temperature. Microplates were then read on an EnVision multilabel plate reader using the 1,536 plate HTS AlphaScreen aperture (excitation time 80 ms, measurement time 240 ms).
# Potency is the fitted concentration of half-maximal effect.
# Lysine-specific demethylase 4A (Homo sapiens), sequence (O75164 whole entry, looked up, the tested form may be a part): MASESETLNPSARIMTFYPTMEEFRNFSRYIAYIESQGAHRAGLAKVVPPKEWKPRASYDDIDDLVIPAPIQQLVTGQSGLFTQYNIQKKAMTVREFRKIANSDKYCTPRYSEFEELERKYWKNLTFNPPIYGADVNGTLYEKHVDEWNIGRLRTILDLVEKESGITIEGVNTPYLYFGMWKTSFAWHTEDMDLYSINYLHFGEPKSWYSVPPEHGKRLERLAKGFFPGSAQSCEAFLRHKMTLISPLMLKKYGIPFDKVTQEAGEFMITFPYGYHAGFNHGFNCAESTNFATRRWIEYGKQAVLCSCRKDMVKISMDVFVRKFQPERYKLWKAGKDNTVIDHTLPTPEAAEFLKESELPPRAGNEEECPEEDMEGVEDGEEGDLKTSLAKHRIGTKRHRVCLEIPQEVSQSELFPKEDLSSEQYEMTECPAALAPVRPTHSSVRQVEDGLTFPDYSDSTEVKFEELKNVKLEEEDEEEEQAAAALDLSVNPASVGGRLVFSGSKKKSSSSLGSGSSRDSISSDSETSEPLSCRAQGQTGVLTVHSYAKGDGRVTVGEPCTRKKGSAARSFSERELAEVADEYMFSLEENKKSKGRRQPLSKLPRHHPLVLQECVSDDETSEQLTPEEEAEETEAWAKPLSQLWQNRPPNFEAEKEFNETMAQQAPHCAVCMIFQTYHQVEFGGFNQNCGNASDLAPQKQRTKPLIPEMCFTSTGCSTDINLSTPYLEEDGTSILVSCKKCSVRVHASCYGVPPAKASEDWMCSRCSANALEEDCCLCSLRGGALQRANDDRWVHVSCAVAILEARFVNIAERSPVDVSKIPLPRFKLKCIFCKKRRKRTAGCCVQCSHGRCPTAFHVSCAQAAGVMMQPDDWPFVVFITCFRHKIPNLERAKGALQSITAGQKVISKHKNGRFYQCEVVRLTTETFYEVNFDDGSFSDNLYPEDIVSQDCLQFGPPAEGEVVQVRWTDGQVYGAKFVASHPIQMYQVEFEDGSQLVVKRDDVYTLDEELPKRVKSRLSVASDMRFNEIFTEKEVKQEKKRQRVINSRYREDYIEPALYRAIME
SMILES,Potency,"activity change, negative = inhibition"
COc1ccccc1Nc1nc(N)nc(CN(C)C2CCCCC2)n1,15.8 µM (active),–
COc1ccc(C(=O)CSc2n[nH]c(N)n2)cc1,56.2 µM (active),–
CCOc1ccc(N2CC(C)Cn3c2nc2c3c(=O)n(Cc3c(F)cccc3Cl)c(=O)n2C)cc1 (configuration not stated),inactive,–
CC(=O)OCC(NC(=O)C(Cc1ccccc1)NC(=O)OC(C)(C)C)C1OC(n2ccc(=O)[nH]c2=O)C(OC(C)=O)C1OC(C)=O (configuration not stated),inactive,–
O=C(c1ccc(F)cc1)N1CCCC(C(=O)N2CCCCC2)C1 (configuration not stated),inactive,–
CN1CCN(/N=C/c2ccc(C#N)cc2)CC1,–,-10.5% [at 57.1 µM]
COc1ccc(C(=O)c2c(C)c(CCC#N)n3ccccc23)c(OC)c1,35.5 µM (active),–
CCCS(=O)(=O)N1CCC(n2c(C(F)(F)F)nc3cccnc32)CC1,inactive,–
COc1ccc(-c2cc(=O)c3c(O)cc(O[C@@H]4O[C@H](CO[C@@H]5O[C@@H](C)[C@H](O)[C@@H](O)[C@H]5O)[C@@H](O)[C@H](O)[C@H]4O)cc3o2)cc1O,20 µM (active),–
O=C(CCC(=O)NNc1nc2ccccc2c2nc(-c3ccccc3)nn12)NCCCN1CCCC1=O,inactive,–
CC(NC(=O)c1cc(Sc2ccc(F)cc2F)nc2ccccc12)c1ccccc1 (configuration not stated),inactive,–
O=C(CC(=O)c1cccnc1)c1ccccc1,inactive,–
COc1cccc(NC(=O)c2nn(C34CC5CC(CC(C5)C3)C4)cc2[N+](=O)[O-])c1,inactive,–
CCN(CC)/[N+]([O-])=N/Oc1cc(O/[N+]([O-])=N/N2CCCC2CO)c([N+](=O)[O-])cc1[N+](=O)[O-] (configuration not stated),20 µM (active),–
Cc1ccc(-c2nnc(Nc3cccc(Br)c3)c3ccccc23)cc1S(=O)(=O)NCC1CCCO1 (configuration not stated),inactive,–
Cc1ccc(Cl)cc1NC(=O)C(C)n1nnc2sc(-c3ccccc3)cc2c1=O (configuration not stated),50.1 µM (active),–
CCN1CCc2nc3sc(C(=O)Nc4ccccc4OC(F)(F)F)c(N)c3cc2C1,inactive,–
Cc1ccc(NC(=O)Cn2nnc3sc4c(c3c2=O)CCC(C)C4)cc1 (configuration not stated),inactive,–
O=C(COc1ccc(Cl)cc1)NCCC1=CCCCC1,inactive,–
Cc1cccc(CCNC(=O)c2ccc3c(c2)nc2n3CCC(C)C2)c1 (configuration not stated),inactive,–
COc1cccc(Cn2c(CNS(=O)(=O)c3ccc(Cl)s3)nc3cccnc32)c1,inactive,–
COc1ccc(N2CCN(S(=O)(=O)c3ccc(-c4coc(C)n4)cc3)CC2)cc1,inactive,–
O=C(NC1=NCCS1)[C@H](Cc1ccccc1)N1C(=O)c2ccccc2C1=O,inactive,–
Cc1ccc2oc(=O)c3cnn(CC(=O)NCc4ccccc4Cl)c3c2c1,inactive,–
CC(C)(C)c1ccc(/C=C/C(=O)Nc2ncccn2)cc1,inactive,–
COn1c(=O)c(=O)n(OC)c2ccccc21,inactive,–

SMILES,Potency,"activity change, negative = inhibition"
NS(=O)(=O)c1ccc(NC(=O)COc2ccc(S(=O)(=O)NC3CCCCC3)cc2)cc1,inactive,–
O=C(NCc1ccc(F)cc1)c1ccc2nc(N3CCCCC3)sc2c1,inactive,–
O=C(NCc1ccc(F)cc1)c1ccc(Cn2c(SCc3ccc(F)cc3)nc3cccnc32)cc1,inactive,–
COc1ccccc1OCCOc1ccc(/C=C2\C(=N)N3N=C(C)SC3=NC2=O)cc1,inactive,–
O=C(COc1ccccc1)Nc1ccc(F)cc1,inactive,–
COc1ccc(C2C(=O)N(C3CCCCCC3)CC(=O)N2CCc2ccc(Cl)cc2)cc1OC (configuration not stated),inactive,–
c1ccc(-c2nnc3n2NC(c2ccc4c(c2)OCO4)S3)cc1 (configuration not stated),22.4 µM (active),–
COc1ccc(NC(=O)c2sc3nc(-c4cc5cccc(OC)c5oc4=O)[nH]c(=O)c3c2C)cc1,inactive,–
O=C(COC(=O)c1ccc(O)cc1)Nc1nccs1,inactive,–
Cc1cc(C)cc(NC(=O)NC2CCCCCCC2)c1,inactive,–
Fc1ccc(-c2ccc(CNCc3ccccn3)o2)cc1Cl,63.1 µM (active),–
Cc1ccccc1NC(=O)Cn1cc(C(=O)c2cccs2)c2ccccc21,inactive,–
CC(C)(c1ccccc1)c1ccc(OCCN2CCCC2)cc1,20 µM (active),–
Cc1ccccc1CCNC(=O)C1CCN(c2nc3ccccc3nc2C(F)(F)F)CC1,inactive,–
CCc1c(C)sc(NC(=O)c2cccs2)c1C(N)=O,89.1 µM (active),–
Cc1ccccc1NC(=O)c1cc(S(=O)(=O)Nc2cccc(C(=O)O)c2)ccc1Cl,inactive,–
Cc1ccc(CNC(=O)CCC(=O)N2Cc3ccccc3Oc3ncccc32)cc1,inactive,–
Cc1c(NC(=O)CCCOc2ccccc2)cccc1[N+](=O)[O-],inactive,–
O=C(NCCc1ccccc1)c1ccc2c(c1)N(Cc1ccccc1)C(=O)c1ccccc1S2(=O)=O,inactive,–
C=CCn1c(=S)sc2c(=O)[nH]c(C)nc21,inactive,–
Cc1cccc(C(=O)N2CCN(S(=O)(=O)N3CCCCC3)CC2)c1,inactive,–
CCCn1c(=N)c(C(=O)NCc2ccccc2)cc2c(=O)n3cccc(C)c3nc21,inactive,–
COc1ccc2oc(=O)c(-c3cn4c(n3)sc3cc(OC)ccc34)cc2c1,inactive,–
COc1ccc(NC(C(=O)Nc2cccc(C(C)=O)c2)c2ccccc2)cc1 (configuration not stated),17.8 µM (active),–
COc1ccc(Cn2c(C(=O)O)c(CNCCc3cccs3)c3ccc(OC)cc32)cc1,inactive,–
CCc1nc2c(cnn2-c2ccc(C)cc2)c(=O)n1-c1ccc(C)cc1,inactive,–
